Results from the supplement of paper PMC11732987, “Enantioselective OTUD7B fragment discovery through chemoproteomics screening and high-throughput optimisation” (Communications Chemistry, 2025).

How the values were obtained:
Test in all cases: log2 ratio of Biotin-Ahx-Ub-VS probe labelling (fragment/DMSO); higher = less target engagement (more negative = stronger competition), active = hit call of the paper (q ≤ 0.05, log2 ratio ≤ -1)
Settings in all cases: compound concentration: 200 uM; treatment time: 3 h
USP42 = biological target: T1, USP42 (UniProt Q9H9J4)
T1 sequence (whole entry): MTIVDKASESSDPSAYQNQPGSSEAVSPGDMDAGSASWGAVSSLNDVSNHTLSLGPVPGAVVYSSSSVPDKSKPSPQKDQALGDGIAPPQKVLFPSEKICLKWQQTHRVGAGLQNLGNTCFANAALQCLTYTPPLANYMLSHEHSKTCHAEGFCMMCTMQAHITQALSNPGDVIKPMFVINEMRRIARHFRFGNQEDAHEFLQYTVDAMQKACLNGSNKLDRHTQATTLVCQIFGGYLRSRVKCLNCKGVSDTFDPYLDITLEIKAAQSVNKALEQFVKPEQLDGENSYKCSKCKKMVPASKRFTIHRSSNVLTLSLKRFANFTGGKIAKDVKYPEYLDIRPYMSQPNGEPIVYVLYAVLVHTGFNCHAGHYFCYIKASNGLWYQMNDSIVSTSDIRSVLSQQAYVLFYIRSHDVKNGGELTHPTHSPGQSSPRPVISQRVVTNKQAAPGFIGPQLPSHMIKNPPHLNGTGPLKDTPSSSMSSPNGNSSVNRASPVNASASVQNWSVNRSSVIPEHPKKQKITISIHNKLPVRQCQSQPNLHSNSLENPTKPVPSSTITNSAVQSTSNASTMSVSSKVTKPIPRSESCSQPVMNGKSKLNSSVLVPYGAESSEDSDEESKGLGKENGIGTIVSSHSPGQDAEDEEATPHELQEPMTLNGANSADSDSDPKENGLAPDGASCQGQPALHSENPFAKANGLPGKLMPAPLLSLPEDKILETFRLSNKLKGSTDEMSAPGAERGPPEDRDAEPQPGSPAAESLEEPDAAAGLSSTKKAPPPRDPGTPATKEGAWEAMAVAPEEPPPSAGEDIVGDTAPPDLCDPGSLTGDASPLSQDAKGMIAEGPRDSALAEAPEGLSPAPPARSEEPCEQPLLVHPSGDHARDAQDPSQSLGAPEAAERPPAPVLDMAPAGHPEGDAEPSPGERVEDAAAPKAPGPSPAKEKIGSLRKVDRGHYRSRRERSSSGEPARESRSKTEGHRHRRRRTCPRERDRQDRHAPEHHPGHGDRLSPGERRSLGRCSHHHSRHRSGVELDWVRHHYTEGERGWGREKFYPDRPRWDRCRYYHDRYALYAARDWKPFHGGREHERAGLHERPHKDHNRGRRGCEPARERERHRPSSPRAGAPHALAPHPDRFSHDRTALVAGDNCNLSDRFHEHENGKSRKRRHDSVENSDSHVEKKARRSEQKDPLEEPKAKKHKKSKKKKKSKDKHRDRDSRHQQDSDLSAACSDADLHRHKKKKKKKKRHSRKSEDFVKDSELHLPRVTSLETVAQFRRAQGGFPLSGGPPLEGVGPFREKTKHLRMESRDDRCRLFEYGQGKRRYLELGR
Summary of the method: (§1)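 HEK293T lysate (495 µg per sample, in Tris/CHAPS/IGEPAL buffer with protease inhibitors) was exposed in triplicate for 3 h to fragment at 200 µM or to vehicle, then to Biotin-Ahx-Ub-VS at 0.5 µM final for 1 h. Labelled DUBs were enriched on NeutrAvidin, digested with LysC and trypsin, and analysed by diaPASEF LC-MS/MS. Spectronaut label-free quantities were normalised to the global median, and values are average log2 ratios of fragment over vehicle from an unpaired t-test. Only proteins with ≥2 unique peptides were used.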

USP46 = USP46 (UniProt P62068)
Summary of the method: as §1

USP47 = biological target: T2, USP47 (UniProt Q96K76)
T2 sequence (whole entry): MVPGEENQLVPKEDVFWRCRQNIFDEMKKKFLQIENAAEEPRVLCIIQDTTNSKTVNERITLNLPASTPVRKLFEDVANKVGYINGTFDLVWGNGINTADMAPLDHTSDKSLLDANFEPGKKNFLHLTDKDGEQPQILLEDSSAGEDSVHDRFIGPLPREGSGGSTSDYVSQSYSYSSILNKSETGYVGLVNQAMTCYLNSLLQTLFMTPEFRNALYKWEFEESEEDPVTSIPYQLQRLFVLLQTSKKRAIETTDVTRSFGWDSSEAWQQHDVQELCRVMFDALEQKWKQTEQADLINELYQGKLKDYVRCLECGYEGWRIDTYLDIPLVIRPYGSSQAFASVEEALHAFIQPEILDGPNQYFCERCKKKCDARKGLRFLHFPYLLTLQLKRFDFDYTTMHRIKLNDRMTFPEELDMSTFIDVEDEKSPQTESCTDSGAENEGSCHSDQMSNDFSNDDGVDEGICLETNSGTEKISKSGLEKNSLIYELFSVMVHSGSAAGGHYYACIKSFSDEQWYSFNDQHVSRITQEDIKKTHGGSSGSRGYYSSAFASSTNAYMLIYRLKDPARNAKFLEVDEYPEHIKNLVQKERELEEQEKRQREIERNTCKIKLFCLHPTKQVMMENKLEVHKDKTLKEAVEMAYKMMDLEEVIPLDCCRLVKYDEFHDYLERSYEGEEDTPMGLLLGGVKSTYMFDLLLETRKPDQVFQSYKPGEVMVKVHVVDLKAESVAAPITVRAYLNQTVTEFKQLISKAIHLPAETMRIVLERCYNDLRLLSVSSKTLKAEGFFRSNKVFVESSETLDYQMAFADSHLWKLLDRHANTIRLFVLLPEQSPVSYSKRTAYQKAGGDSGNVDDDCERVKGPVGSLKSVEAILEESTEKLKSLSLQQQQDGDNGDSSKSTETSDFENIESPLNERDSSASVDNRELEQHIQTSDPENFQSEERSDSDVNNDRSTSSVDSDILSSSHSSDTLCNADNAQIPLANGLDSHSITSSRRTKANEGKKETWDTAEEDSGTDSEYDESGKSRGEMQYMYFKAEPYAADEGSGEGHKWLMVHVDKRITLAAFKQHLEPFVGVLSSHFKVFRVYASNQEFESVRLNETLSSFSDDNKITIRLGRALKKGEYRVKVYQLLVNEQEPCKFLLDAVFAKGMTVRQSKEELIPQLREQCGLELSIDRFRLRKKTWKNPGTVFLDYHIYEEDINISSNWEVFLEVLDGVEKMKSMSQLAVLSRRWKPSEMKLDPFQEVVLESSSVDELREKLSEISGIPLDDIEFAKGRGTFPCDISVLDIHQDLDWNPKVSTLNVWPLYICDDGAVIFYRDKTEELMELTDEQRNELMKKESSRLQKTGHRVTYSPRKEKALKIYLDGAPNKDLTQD
Summary of the method: as §1

USP48 = biological target: T3, USP48 (UniProt Q86UV5)
T3 sequence (whole entry): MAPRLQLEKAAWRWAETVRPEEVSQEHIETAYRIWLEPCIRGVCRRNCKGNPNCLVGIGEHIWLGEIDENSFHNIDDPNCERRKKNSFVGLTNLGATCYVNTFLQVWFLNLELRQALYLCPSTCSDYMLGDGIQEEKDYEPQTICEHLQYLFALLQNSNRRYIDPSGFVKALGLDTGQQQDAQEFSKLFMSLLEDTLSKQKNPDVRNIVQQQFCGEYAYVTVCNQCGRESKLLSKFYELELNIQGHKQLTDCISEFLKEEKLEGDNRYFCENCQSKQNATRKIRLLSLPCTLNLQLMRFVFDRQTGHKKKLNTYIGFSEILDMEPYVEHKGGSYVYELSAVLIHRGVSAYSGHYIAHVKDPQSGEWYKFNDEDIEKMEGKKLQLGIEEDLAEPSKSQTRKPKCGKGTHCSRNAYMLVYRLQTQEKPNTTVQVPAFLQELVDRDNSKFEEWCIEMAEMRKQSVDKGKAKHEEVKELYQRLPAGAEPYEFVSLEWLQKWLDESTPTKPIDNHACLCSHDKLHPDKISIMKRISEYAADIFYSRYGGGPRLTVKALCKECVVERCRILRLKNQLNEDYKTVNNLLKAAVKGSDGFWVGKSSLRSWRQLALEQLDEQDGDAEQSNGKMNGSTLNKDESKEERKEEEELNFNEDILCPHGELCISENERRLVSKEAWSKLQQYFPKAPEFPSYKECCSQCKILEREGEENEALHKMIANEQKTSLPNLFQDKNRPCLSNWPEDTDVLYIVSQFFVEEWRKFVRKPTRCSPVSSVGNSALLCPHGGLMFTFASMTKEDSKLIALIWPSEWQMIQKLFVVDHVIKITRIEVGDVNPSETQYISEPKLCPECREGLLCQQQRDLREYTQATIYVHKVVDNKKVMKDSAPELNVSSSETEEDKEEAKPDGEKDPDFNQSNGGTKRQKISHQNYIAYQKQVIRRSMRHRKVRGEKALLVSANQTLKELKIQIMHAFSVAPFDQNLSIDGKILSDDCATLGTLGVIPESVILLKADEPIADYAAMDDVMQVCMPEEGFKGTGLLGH
Summary of the method: as §1

USP5 = biological target: T4, USP5 (UniProt P45974)
T4 sequence (whole entry): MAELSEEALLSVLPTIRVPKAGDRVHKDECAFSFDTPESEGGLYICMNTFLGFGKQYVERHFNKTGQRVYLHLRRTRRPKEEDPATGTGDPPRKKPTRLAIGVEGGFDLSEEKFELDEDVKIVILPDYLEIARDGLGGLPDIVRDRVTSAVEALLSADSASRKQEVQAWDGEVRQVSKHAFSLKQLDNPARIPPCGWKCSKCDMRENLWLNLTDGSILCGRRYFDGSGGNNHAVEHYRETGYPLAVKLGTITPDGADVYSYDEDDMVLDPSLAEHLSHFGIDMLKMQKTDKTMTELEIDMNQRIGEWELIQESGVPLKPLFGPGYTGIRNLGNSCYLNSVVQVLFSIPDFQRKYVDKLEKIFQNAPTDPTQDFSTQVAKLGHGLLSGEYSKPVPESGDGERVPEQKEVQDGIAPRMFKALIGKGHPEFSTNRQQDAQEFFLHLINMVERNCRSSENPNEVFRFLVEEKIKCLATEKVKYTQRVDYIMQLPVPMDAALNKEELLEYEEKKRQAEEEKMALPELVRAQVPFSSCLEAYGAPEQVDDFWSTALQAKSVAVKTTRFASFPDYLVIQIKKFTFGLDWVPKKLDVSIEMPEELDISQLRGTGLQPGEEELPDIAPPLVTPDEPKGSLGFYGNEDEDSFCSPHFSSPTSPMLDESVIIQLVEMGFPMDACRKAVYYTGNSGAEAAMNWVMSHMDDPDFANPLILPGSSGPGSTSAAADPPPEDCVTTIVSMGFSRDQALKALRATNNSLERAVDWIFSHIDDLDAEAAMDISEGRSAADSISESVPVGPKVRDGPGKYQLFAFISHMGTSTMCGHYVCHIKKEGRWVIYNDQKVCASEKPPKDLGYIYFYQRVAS
Summary of the method: as §1

USP54 = USP54 (UniProt Q70EL1)
Summary of the method: as §1

USP7 = USP7 (UniProt Q93009)
Summary of the method: as §1

USP8 = biological target: T5, USP8 (UniProt P40818)
T5 sequence (whole entry): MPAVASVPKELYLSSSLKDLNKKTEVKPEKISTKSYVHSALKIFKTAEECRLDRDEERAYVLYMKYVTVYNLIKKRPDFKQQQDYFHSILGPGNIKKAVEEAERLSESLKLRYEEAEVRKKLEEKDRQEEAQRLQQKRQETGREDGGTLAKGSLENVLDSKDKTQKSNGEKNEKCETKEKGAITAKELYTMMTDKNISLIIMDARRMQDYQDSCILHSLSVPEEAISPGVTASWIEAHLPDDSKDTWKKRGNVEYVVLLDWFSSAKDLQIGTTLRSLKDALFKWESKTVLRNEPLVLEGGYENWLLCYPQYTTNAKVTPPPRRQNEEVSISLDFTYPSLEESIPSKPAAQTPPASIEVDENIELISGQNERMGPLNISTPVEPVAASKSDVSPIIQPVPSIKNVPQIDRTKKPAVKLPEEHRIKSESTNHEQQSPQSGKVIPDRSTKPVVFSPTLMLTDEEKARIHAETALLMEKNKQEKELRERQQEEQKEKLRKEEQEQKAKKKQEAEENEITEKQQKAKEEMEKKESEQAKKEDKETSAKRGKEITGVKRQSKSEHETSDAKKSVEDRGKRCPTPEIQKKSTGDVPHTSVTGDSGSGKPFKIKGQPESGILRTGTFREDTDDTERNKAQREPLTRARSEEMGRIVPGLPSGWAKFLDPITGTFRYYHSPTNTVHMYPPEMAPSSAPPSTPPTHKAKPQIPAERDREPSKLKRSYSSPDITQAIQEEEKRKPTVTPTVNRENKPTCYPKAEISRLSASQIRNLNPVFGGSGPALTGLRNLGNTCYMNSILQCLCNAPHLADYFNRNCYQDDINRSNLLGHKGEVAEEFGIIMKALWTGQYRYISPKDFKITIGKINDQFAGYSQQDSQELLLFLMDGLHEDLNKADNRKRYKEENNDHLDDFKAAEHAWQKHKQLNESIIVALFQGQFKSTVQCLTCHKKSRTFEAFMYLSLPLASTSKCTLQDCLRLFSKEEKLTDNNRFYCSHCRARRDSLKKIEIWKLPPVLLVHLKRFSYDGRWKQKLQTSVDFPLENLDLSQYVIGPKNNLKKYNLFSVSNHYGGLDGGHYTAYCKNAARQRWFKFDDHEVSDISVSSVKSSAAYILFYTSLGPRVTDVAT
Summary of the method: as §1

USP9X = USP9X (UniProt Q93008)
Summary of the method: as §1

UniProt O00487 = biological target: UniProt O00487
Summary of the method: as §1

Measured: log2 ratio of Biotin-Ahx-Ub-VS probe labelling

Sequence of UniProt O00487 (O00487 whole entry): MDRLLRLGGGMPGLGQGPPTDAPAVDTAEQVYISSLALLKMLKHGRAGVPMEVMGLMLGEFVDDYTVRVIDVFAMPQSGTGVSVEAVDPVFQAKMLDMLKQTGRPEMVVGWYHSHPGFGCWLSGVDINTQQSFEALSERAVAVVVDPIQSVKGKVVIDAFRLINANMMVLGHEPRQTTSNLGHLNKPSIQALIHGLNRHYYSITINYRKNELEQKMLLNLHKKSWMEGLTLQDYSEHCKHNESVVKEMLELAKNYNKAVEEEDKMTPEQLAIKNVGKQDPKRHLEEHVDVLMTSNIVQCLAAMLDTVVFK
Sequence of USP54 (Q70EL1 whole entry): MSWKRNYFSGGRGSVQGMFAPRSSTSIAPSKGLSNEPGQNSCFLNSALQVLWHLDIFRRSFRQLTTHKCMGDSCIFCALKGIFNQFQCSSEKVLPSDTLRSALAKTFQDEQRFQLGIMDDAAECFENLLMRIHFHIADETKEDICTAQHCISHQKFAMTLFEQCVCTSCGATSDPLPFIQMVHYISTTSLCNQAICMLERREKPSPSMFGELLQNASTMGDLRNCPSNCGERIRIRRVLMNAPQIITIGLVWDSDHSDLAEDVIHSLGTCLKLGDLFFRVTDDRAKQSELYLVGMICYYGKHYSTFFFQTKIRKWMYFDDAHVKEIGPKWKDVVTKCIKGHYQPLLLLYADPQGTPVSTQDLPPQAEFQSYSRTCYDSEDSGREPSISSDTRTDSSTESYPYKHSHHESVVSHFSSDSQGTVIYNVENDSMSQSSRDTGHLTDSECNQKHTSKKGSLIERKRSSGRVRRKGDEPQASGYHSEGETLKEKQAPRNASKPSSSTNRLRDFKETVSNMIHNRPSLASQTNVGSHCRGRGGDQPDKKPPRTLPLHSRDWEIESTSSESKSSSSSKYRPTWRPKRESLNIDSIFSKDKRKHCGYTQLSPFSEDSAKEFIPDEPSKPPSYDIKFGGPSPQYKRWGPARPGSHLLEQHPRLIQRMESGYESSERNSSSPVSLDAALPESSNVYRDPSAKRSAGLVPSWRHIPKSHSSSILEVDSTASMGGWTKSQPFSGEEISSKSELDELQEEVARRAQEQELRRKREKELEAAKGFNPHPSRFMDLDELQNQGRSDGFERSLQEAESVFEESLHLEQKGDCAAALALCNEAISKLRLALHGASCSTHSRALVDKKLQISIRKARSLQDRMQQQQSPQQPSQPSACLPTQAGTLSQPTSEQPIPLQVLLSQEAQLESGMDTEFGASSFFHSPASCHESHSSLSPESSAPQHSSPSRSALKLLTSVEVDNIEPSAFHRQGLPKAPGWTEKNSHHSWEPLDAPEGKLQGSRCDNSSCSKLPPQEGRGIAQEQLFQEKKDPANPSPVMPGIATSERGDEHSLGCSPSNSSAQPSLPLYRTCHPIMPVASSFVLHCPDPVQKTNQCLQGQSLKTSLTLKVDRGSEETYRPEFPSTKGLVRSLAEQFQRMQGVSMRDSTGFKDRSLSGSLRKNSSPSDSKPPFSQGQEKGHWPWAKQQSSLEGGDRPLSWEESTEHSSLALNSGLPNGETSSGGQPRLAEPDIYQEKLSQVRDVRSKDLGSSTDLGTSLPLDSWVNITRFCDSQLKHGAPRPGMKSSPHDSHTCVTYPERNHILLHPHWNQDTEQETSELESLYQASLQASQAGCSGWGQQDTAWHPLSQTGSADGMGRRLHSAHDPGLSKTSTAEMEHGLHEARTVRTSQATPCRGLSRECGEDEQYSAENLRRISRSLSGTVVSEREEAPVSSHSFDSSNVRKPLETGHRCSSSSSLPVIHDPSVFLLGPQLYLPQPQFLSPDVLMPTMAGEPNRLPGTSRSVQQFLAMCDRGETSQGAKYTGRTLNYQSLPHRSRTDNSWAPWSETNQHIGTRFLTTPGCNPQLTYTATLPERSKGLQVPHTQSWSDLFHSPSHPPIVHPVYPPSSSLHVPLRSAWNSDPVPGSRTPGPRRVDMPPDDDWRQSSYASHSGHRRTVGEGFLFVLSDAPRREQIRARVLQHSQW
Sequence of USP7 (Q93009 whole entry, looked up): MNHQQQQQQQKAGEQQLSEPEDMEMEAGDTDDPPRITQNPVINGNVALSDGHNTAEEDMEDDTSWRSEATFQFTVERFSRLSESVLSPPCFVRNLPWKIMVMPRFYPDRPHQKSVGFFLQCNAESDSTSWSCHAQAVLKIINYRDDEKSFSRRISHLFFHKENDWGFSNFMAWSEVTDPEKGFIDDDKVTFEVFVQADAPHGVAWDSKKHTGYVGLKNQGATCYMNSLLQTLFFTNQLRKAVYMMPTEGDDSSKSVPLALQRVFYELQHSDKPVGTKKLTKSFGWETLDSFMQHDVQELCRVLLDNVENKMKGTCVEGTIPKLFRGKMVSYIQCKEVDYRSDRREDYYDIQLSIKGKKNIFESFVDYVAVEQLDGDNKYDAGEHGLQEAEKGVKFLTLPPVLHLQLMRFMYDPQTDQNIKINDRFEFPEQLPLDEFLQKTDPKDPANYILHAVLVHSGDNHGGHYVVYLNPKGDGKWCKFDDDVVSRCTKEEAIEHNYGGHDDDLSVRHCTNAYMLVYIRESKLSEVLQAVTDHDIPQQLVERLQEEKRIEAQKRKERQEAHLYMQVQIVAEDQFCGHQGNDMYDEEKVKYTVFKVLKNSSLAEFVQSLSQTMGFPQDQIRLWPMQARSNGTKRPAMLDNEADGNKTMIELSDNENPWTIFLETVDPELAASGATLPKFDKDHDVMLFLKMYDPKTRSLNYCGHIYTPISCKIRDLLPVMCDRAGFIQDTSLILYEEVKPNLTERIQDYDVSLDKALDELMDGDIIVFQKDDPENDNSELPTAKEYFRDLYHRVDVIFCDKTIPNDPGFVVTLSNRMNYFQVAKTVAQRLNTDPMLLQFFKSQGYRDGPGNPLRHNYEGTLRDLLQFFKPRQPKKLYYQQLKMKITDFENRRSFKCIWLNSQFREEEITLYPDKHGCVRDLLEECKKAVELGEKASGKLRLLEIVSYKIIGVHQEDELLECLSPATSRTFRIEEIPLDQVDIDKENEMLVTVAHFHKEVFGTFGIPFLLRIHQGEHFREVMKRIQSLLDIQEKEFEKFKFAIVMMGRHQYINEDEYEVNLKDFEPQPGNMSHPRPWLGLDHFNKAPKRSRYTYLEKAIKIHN
Sequence of USP46 (P62068 whole entry): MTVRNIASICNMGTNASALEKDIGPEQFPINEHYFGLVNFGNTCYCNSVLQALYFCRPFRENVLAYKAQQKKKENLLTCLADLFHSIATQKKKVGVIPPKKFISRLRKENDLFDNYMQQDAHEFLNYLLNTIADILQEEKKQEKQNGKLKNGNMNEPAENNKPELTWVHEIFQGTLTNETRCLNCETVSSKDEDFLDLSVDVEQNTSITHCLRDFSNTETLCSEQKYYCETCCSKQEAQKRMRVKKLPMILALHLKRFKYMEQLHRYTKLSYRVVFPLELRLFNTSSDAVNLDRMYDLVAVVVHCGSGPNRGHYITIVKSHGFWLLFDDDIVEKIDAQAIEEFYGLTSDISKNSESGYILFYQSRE

O=C(CCl)NCCC1=CCCCC1
inactive: USP42 0.91 | USP46 -0.0411 | USP47 -0.145 | USP48 0.0648 | USP5 0.0523 | USP54 0.116 | USP7 -0.402 | USP8 0.244 | USP9X -0.0639 | UniProt O00487 -0.0958

O=C(CCl)N1CCN2C(=O)CCC2C1 (stereo not given)
inactive: USP42 -0.359 | USP46 0.247 | USP47 -0.0244 | USP48 -0.154 | USP5 0.153 | USP54 0.776 | USP7 -0.0819 | USP8 -0.376 | USP9X -0.098 | UniProt O00487 -0.0865

O=C(CCl)Nc1ccc2c(c1)OC(F)(F)O2
active: USP47 -1.16
inactive: USP42 -0.384 | USP46 -0.0942 | USP48 -0.476 | USP5 0.218 | USP54 0.684 | USP7 -0.296 | USP8 -0.29 | USP9X -0.301 | UniProt O00487 0.0325
